# Source: PubChem BioAssay AID588675 (Johns Hopkins Ion Channel Center, 2011)
# Hit rate of the full screen: of about 310,000 compounds, about 1,900 (0.61%) were called active.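 The calls were made as follows: active = plate-corrected calcium response at least 3 library SD above typical, normal starting fluorescence, not activating the receptor alone; inactive = the rest.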 This excerpt belongs to a sample that is enriched for actives.
# Molecular target: Mas-related G-protein coupled receptor member X1 (Homo sapiens) (UniProt Q96LB2)
# Experiment: positive allosteric modulators of MrgX1, primary screen, HEK293 cells, Fluo-4 calcium flux (AID 588675);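 also: compound read alongside a low EC10 to EC30 dose of BAM8-22 agonist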;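 as to B-score: peak minus trough fluorescence over baseline measured at the second addition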
# Settings: MrgX1-HEK293, Fluo-4 calcium flux, FDSS, at 10 µM; hits give high values
# Sequence of Mas-related G-protein coupled receptor member X1 (Homo sapiens) (Q96LB2 whole entry, looked up): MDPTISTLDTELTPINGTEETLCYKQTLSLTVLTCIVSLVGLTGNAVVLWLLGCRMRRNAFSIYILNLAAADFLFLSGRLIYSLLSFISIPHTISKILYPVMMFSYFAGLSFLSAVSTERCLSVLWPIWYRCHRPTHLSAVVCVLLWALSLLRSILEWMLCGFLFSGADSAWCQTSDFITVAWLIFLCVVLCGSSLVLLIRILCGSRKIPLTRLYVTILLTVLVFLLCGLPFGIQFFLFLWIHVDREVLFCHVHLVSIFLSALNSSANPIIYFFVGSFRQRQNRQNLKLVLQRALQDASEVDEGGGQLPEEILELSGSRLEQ
row,SMILES,B-score
1,c1ccc(CC2CCCCN2)cc1 (stereo not given),inactive
2,CC[C@H]1CC2CN3CCc4c([nH]c5ccccc45)C(C(=O)OC)(C2)C13 (stereo not given in full),13 (active)
3,Cc1ccc(-c2nn(CCC#N)cc2C(=O)O)cc1C,inactive
4,COC(=O)CN1C(=O)C2(C(C(=O)OC)=C(N)Oc3ccccc32)C2=C1CC(C)(C)CC2=O (stereo not given),inactive
5,COc1ccc(S(=O)(=O)NCc2ccc(C(=O)N3CCC4(CC3)OCCO4)cc2)cc1,inactive
6,CC1CCCCN1Cc1cccnc1 (stereo not given),inactive
7,CN1CCc2cc3c(cc2[C@H]1[C@@H]1OC(=O)c2c1ccc1c2OCO1)OCO3,inactive
8,C=CCN1C(=O)C2(C(C(=O)OCC)=C(N)Oc3c2c(=O)oc2ccccc32)c2ccccc21 (stereo not given),27.7 (active)
9,CCOC(=O)CC1=C(C(=O)OCC)C2(C(=O)N1)C(C(=O)OC)=C(N)Oc1ccccc12 (stereo not given),inactive
10,O=C(COC(=O)c1ccccc1)Nc1ccc(Cl)cc1C(=O)c1ccccc1,inactive
11,Cc1nc2ccccn2c1P(=S)(N1CCCCC1)N1CCCCC1,13.5 (active)
12,CCOc1cccc(=NC2CCCCC2)c2c(C)[nH]c(C)c12,inactive
13,CN(C)C(=O)Oc1ccc2c(c1)O/C(=C\c1ccccc1)C2=O,inactive
14,CN(C)C(=O)Oc1ccc(OCc2cccc[n+]2C)cc1,inactive
15,O=Cc1cn(Cc2ccc(F)cc2Cl)c2ccccc12,inactive
